Source: the supplement of paper PMC8975748
Counter-ions that a name gives are not always drawn.

System: Saccharomyces cerevisiae BY4741 SeMeCo community
Test: z-score of subpopulation abundance vs DMSO median, subpopulation auxotrophic for LM; higher = larger share of this subpopulation than in DMSO controls
Conditions: 10 µM; 24 h; SM minimal medium; subpopulation (auxotrophy): LM
Experimental: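 Fluorescent four-plasmid SeMeCo (self-establishing metabolically cooperating S. cerevisiae BY4741 community; plasmids pH-mRuby2, pL-mWasabi, pU-eCFP, pM-TagRFP657) was grown 24 h in minimal SM medium with each Selleck FDA-approved drug at 10 µM in 384-well plates. Cells were fixed and imaged by high-content confocal microscopy. For each auxotrophic subpopulation (and the prototroph), a z-score gives the deviation from the DMSO vehicle-control population median.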

SMILES | z-score of subpopulation abundance
C[C@]12CC[C@@H]3c4ccc(OC(=O)c5ccccc5)cc4CC[C@H]3[C@@H]1CC[C@@H]2O [Estradiol Benzoate] | 0.31
CC1(C)[C@H](C(=O)O)N2C(=O)C[C@H]2S1(=O)=O [Sulbactam sodium] | -0.08
CCCCOc1ccc(C(=O)CCN2CCCCC2)cc1 [Dyclonine HCl] | 0.14
O=C(O)C[C@H](O)C[C@H](O)/C=C/c1c(C2CC2)nc2ccccc2c1-c1ccc(F)cc1 [Pitavastatin Calcium] | -0.2
CC(C(=O)O)c1ccc2c(c1)[nH]c1ccc(Cl)cc12 (stereo not given) [Carprofen] | -1.27
OC[C@H]1O[C@H](OCC2O[C@@H](O)[C@H](O)[C@@H](O)[C@@H]2O)[C@H](O)[C@@H](O)[C@H]1O (stereo not given in full) [Melibiose] | -0.85
C[C@@H](O)[C@H]1C(=O)N2C(C(=O)O)=C([C@H]3CCCO3)S[C@H]12 [Faropenem Sodium] | -0.23
CN1C[C@@H]2C[C@H]1CN2c1cc2c(cc1F)c(=O)c(C(=O)O)cn2C1CC1 [Danofloxacin Mesylate] | -0.68
COCCCOc1ccnc(C[S+]([O-])c2nc3ccccc3[nH]2)c1C (stereo not given) [Rabeprazole] | -0.33
CC(C)[C@H](N)C(=O)OCC(CO)OCn1cnc2c(=O)[nH]c(N)nc21 (stereo not given in full) [Valganciclovir HCl] | -0.45
CC[C@H](C)C(=O)O[C@H]1C[C@@H](C)C=C2C=C[C@H](C)[C@H](CC[C@@H]3C[C@@H](O)CC(=O)O3)[C@H]21 [Lovastatin] | -0.13
Clc1ccc(COC(Cn2ccnc2)c2ccc(Cl)cc2Cl)cc1 (stereo not given) [Econazole] | -1.56
COc1ccc2[nH]c([S@@+]([O-])Cc3ncc(C)c(OC)c3C)nc2c1 [NEXIUM (esomeprazole magnesium)] | 0.3
CC/C(=C(/CC)c1ccc(O)cc1)c1ccc(O)cc1 [Diethylstilbestrol] | -0.03
NC[C@H]1O[C@H](O[C@H]2[C@H](O)[C@@H](O[C@H]3O[C@H](CO)[C@@H](O)[C@H](N)[C@H]3O)[C@H](N)C[C@@H]2N)[C@H](O)[C@@H](O)[C@@H]1O [Kanamycin sulfate] | 1.55
CCN(CC)CCOCCOC(=O)C1(c2ccccc2)CCCC1 [Pentoxyverine Citrate] | -0.24
Cc1cc(NS(=O)(=O)c2ccc(N)cc2)nc(C)n1 [sulfaisodimidine] | 0.12
CC/C(=C(\c1ccccc1)c1ccc(OCCN(C)C)cc1)c1ccccc1 [Tamoxifen] | 1.82
CC[C@H]1OC(=O)[C@H](C)[C@@H](O[C@H]2C[C@@](C)(OC)[C@@H](O)[C@H](C)O2)[C@H](C)[C@@H](O[C@@H]2O[C@H](C)C[C@H](N(C)C)[C@H]2O)[C@](C)(O)C[C@@H](C)CN(C)[C@H](C)[C@@H](O)[C@]1(C)O [Azithromycin Dihydrate] | -0.45
CNCC[C@@H](Oc1ccccc1C)c1ccccc1 [Atomoxetine HCl] | 0.36

SMILES | z-score of subpopulation abundance
O=C(O)c1cc(-c2ccc(F)cc2F)ccc1O [Diflunisal] | -1.23
CC[C@H](c1ccc(O)cc1)[C@@H](CC)c1ccc(O)cc1 [Hexestrol] | -0.2
CC[C@H]1OC(=O)[C@H](C)[C@@H](O[C@H]2C[C@@](C)(OC)[C@@H](O)[C@H](C)O2)[C@H](C)[C@@H](O[C@@H]2O[C@H](C)C[C@H](N(C)C)[C@H]2O)[C@](C)(O)C[C@@H](C)CN(C)[C@H](C)[C@@H](O)[C@]1(C)O [Azithromycin] | 0.27
Cc1cccc(C#Cc2ccccc2)n1 | -0.31
CO[C@@]1(NC(=O)C(C(=O)O)c2ccc(O)cc2)C(=O)N2C(C(=O)O)=C(CSc3nnnn3C)CO[C@@H]21 (stereo not given in full) [Latamoxef sodium] | -0.29
Oc1ccc([C@H]2COc3cc(O)ccc3C2)cc1 [Equol] | 0.45
O=C1C(=O)c2ccccc2C(O)=C1C1CCC(c2ccc(Cl)cc2)CC1 (stereo not given) [Atovaquone] | 1.39
C[C@]1(COc2ccc(N3CCC(Oc4ccc(OC(F)(F)F)cc4)CC3)cc2)Cn2cc([N+](=O)[O-])nc2O1 [Delamanid] | 0.45
CN(C)CCCC1(c2ccc(F)cc2)OCc2cc(C#N)ccc21 (stereo not given) [Citalopram HBr] | -0.05
C#C[C@]1(O)CC[C@H]2[C@@H]3CCC4=CC(=O)CC[C@@H]4[C@H]3CC[C@@]21CC [Levonorgestrel] | -0.89
CC[C@H]1OC(=O)C[C@@H](O)[C@H](C)[C@@H](O[C@@H]2O[C@H](C)[C@@H](O)[C@H](N(C)C)[C@H]2O)[C@@H](CCN2C[C@H](C)C[C@H](C)C2)C[C@@H](C)C(=O)/C=C/C(C)=C/[C@@H]1CO[C@@H]1O[C@H](C)[C@@H](O)[C@@H](OC)[C@H]1OC [Tilmicosin] | 0.46
CNCCCC1c2ccccc2C=Cc2ccccc21 [Protriptyline hydrochloride] | -0.93
Clc1ccc(CCC(Cn2ccnc2)Sc2c(Cl)cccc2Cl)cc1 (stereo not given) [Butoconazole nitrate] | -0.84
Cc1cc(=O)n(-c2ccccc2)n1C [Antipyrine] | -0.72
CCCC(=O)OCOC(=O)C1=C(C)NC(C)=C(C(=O)OC)C1c1cccc(Cl)c1Cl (stereo not given) [Clevidipine Butyrate] | 3.42
O=c1c(-c2ccc(O)cc2)coc2c([C@@H]3O[C@H](CO)[C@@H](O)[C@H](O)[C@H]3O)c(O)ccc12 [Puerarin] | -0.04
Cc1noc(NS(=O)(=O)c2ccc(N)cc2)c1C [Sulfisoxazole] | 0.69
C[C@@H](O)[C@H]1C(=O)N2C(C(=O)[O-])=C(SC3Cn4cnc[n+]4C3)[C@H](C)[C@H]12 (stereo not given in full) [Biapenem] | -0.22
O=C(O)c1cn(C2CC2)c2cc(N3CCNCC3)c(F)cc2c1=O [Ciprofloxacin hydrochloride hydrate] | -0.37
CC(C)NC(=N)NC(=N)Nc1ccc(Cl)cc1 [Proguanil] | 0.02
